Source: PubChem BioAssay AID1159580 (chemical genetic matrix, 2015)
In all, about 5,500 compounds went through this assay and about 2,000 (36%) were called active. About 18% were inconclusive and are not listed. No stated cut-off is given here; in the data, active means normalized growth mostly below about 0.91 (no sharp cut-off); inconclusive means no clear call, values can overlap the other calls; inactive means mostly above about 0.92. The list shows a part of the results.

Experiment: chemical genetic growth profiling, strain panel (AID 1159580);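 further: tested at 20 µM; growth read once vehicle control cultures reached saturation at 30 °C; 1 = growth at the plate median or of vehicle wells; lower values mean less growth of the strain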
Settings: S. cerevisiae deletion strains, growth OD

Measured: normalized growth

CC(=O)NCCc1ccc(O)c(-c2c(O)c(O)c3c(c2O)C(=O)c2c(cc(O)c(C(=O)O)c2C(=O)O)C3=O)c1
inactive: locus YHR030C, strain SLT2, active compounds read low 1 | locus YHR079C, strain IRE1, active compounds read low 1.01 | locus YJL095W, strain BCK1, active compounds read low 0.992 | locus YJR066W, strain TOR1, active compounds read low 0.931 | locus YLR113W, strain HOG1, active compounds read low 1.01 | locus YNL183C, strain NPR1, active compounds read low 0.924 | locus YOR231W, strain MKK1, active compounds read low 1.03 | locus YPL256C, strain CLN2, active compounds read low 1.04
